According to the supplement of paper PMC10849652:
Of roughly 7,900 targets only a part is listed; those with a hit were picked by preference. About 0.6% of all pairs of compound and target were hits. Values without a mark were called inactive.

Legend:
Test in all cases: log2 fold change, soluble protein after heating vs DMSO (PISA); higher = thermal stabilisation; K562 cells, 10 uM, 30 min; active = over 0.2 and 3.5 SD of the protein, either way, in both replicates (recomputed)
[1] = compound: NC(=O)Nc1cc(-c2cccc(F)c2)sc1C(=O)N[C@H]1CCCNC1
Method in brief: (§1)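 K562 cells at 2×10^6 cells/mL were treated with 10 μM compound for 30 min. Aliquots were heated for 3 min across 48°C-58°C, pooled, and extracted in PBS with 0.5% NP-40 at 4°C; soluble protein was the supernatant after 21,000xg for 90 min. Soluble protein was quantified by TMTpro 16plex LC-MS/MS with channel sums equalised, and reported as log2 fold change in thermal stability against DMSO controls, with values from duplicates.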

[2] = compound: NC(=O)c1cnc(N[C@@H]2CCCC[C@@H]2N)nc1Nc1cccc(-n2nccn2)c1
Method in brief: as §1

[3] = compound: NC1(c2ccc(-c3nc4ccn5c(=O)[nH]nc5c4cc3-c3ccccc3)cc2)CCC1
Method in brief: as §1

[4] = compound: NCC(=O)Nc1ccc(-n2nc(C(F)(F)F)cc2-c2ccc3c(ccc4ccccc43)c2)cc1
Method in brief: as §1

entinostat = compound: Nc1ccccc1NC(=O)c1ccc(CNC(=O)OCc2cccnc2)cc1 [entinostat]
Method in brief: as §1

vorinostat = compound: O=C(CCCCCCC(=O)Nc1ccccc1)NO [vorinostat]
Method in brief: as §1

citarinostat = compound: O=C(CCCCCCNC(=O)c1cnc(N(c2ccccc2)c2ccccc2Cl)nc1)NO [citarinostat]
Method in brief: as §1

silmitasertib = compound: O=C(O)c1ccc2c(c1)nc(Nc1cccc(Cl)c1)c1ccncc12 [silmitasertib]
Method in brief: as §1

[5] = compound: O=C1NC(=O)C(c2cnc3ccccn23)=C1c1cn2c3c(cc(F)cc13)CN(C(=O)N1CCCCC1)CC2
Method in brief: as §1

[6] = compound: c1cc(OCCN2CCCCC2)cc(-c2n[nH]c3ccc(-c4nnc[nH]4)cc23)c1
Method in brief: as §1

entospletinib = compound: c1cn2cc(-c3ccc4cn[nH]c4c3)nc(Nc3ccc(N4CCOCC4)cc3)c2n1 [entospletinib]
Method in brief: as §1

Chain of UniProt Q04637 (Q04637 whole entry, looked up): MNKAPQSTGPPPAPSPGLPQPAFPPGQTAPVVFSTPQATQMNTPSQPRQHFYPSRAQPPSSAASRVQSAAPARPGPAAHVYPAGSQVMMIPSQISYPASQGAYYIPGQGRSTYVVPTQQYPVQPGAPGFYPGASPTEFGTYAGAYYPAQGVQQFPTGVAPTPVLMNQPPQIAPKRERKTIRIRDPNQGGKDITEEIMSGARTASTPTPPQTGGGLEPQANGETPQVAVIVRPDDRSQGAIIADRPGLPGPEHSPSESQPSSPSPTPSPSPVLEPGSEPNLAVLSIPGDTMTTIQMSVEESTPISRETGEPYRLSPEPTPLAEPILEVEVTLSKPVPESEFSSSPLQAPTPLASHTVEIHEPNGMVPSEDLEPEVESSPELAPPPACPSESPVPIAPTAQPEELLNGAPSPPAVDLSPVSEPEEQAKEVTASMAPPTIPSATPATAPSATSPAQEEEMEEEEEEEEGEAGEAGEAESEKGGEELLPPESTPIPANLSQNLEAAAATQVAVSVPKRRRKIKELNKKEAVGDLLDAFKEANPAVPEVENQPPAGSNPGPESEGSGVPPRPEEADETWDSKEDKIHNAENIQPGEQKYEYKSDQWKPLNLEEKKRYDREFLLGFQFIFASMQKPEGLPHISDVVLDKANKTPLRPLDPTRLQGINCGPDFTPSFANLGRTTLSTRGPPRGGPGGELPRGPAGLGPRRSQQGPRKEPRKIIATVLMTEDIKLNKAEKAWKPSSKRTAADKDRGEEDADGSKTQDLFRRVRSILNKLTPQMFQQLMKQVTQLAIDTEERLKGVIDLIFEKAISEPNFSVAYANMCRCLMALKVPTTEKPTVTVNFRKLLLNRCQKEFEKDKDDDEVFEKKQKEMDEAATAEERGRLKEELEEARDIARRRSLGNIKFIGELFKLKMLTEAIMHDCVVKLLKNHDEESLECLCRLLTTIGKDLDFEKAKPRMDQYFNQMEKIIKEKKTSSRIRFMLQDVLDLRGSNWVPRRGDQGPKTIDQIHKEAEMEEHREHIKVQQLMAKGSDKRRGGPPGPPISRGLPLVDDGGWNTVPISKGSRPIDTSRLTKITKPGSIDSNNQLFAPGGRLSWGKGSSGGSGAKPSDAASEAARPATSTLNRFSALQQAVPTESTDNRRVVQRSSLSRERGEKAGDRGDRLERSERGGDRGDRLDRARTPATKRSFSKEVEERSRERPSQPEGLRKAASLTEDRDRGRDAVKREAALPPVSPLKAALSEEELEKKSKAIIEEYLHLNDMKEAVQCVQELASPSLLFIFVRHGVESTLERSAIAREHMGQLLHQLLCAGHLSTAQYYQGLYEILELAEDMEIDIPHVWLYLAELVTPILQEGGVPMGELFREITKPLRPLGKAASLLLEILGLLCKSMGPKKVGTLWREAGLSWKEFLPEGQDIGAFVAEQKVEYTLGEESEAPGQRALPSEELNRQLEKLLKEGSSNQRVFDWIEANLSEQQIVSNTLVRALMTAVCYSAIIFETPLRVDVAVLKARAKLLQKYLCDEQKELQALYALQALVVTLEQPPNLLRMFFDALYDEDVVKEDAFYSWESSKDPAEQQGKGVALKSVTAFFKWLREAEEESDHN
Chain of UniProt Q9BW60 (Q9BW60 whole entry, looked up): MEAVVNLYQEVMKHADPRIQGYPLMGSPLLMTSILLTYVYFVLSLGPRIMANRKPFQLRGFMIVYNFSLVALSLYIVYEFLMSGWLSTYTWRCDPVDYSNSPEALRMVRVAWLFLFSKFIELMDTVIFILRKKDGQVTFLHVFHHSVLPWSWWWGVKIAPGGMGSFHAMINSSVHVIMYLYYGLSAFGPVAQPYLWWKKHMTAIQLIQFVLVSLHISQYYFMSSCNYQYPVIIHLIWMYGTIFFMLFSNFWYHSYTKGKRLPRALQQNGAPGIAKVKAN
Chain of UniProt Q9NV70 (Q9NV70 whole entry, looked up): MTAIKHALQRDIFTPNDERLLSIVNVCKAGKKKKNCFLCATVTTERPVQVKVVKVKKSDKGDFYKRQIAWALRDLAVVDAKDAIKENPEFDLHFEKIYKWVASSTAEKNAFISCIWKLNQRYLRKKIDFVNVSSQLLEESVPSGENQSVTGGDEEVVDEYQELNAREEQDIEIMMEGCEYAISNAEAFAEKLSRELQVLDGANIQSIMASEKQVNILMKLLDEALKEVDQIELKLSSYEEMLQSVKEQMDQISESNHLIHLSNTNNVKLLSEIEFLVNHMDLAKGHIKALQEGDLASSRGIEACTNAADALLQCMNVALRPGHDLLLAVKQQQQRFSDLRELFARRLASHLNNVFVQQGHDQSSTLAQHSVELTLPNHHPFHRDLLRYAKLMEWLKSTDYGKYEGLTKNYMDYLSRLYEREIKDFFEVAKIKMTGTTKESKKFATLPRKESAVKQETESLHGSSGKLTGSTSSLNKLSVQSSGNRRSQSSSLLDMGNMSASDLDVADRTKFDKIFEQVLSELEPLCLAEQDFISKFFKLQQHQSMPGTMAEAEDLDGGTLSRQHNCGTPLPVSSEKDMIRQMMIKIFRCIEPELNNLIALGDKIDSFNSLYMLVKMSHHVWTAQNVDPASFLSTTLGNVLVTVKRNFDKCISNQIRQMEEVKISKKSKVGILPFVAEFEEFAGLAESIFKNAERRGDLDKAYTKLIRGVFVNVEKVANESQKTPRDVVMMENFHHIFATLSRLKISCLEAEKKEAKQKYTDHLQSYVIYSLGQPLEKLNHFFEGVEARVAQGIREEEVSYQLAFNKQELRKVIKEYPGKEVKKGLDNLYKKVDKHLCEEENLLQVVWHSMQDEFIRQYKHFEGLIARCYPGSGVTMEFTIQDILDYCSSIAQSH
Chain of UniProt P34913 (P34913 whole entry, looked up): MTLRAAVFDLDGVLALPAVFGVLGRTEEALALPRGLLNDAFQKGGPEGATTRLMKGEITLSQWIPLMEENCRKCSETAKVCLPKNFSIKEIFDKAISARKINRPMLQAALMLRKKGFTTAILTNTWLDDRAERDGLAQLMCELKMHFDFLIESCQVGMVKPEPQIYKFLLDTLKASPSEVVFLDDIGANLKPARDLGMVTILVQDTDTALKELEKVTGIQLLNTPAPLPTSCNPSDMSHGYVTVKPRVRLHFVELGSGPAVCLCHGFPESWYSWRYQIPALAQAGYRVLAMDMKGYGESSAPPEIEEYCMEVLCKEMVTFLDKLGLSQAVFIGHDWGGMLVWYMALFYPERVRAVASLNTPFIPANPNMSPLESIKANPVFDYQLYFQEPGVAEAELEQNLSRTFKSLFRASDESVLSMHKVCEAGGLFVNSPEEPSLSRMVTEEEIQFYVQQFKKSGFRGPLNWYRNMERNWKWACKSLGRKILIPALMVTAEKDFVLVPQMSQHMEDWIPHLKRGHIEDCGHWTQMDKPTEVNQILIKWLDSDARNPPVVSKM
Chain of UniProt O60231 (O60231 whole entry, looked up): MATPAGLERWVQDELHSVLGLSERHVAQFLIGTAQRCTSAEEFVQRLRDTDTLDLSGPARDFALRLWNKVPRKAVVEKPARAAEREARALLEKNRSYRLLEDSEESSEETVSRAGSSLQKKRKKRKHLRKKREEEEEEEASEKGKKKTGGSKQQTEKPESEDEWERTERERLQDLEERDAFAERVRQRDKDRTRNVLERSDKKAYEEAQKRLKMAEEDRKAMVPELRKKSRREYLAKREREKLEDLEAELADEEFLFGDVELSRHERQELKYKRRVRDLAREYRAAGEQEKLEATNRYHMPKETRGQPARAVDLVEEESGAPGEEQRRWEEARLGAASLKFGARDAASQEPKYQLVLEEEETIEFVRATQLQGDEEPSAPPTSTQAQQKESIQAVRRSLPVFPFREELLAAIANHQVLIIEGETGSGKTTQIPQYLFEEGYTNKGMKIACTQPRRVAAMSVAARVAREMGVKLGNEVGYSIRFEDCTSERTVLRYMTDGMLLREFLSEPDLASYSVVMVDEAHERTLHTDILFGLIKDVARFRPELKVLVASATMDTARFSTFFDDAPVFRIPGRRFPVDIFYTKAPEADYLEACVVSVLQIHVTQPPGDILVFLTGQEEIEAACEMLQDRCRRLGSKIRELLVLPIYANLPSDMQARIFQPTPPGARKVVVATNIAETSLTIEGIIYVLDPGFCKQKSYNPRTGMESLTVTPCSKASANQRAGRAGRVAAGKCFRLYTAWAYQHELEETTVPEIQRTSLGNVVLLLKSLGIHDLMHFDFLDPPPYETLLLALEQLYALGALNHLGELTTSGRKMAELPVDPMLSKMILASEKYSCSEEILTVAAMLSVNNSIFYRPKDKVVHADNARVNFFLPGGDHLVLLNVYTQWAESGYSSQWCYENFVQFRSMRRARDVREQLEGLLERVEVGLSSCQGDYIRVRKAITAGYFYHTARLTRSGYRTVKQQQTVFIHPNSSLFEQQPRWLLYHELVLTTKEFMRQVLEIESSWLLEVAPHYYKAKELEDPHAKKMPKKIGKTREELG
Chain of UniProt Q16850 (Q16850 whole entry, looked up): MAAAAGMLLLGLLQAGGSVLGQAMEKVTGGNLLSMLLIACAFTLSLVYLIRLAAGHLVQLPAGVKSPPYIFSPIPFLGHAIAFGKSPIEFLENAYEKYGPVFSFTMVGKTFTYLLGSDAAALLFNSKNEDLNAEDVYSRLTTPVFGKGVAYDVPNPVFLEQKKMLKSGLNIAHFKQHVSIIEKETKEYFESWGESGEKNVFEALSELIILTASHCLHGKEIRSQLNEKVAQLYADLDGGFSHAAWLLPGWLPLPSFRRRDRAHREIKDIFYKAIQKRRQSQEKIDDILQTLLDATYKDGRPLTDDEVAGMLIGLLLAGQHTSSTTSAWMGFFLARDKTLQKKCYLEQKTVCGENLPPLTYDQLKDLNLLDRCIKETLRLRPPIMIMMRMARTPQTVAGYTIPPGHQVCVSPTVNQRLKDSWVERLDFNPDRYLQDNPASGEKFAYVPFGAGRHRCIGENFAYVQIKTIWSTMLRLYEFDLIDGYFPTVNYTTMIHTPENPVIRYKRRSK
Chain of UniProt Q96DA6 (Q96DA6 whole entry, looked up): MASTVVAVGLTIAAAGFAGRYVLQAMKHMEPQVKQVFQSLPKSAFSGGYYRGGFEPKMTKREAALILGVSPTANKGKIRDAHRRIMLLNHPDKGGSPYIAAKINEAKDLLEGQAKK

Target | log2 fold change [1] | log2 fold change [2] | log2 fold change [3] | log2 fold change [4] | log2 fold change (entinostat) | log2 fold change (vorinostat) | log2 fold change (citarinostat) | log2 fold change (silmitasertib) | log2 fold change [5] | log2 fold change [6] | log2 fold change (entospletinib)
DHX36 (UniProt Q9H2U1) | 0 | 0.025 | -0.028 | 0.056 | -0.003 | -0.028 | 0.014 | 0.009 | 0.11 | -0.283 (active) | 0.016
DHX16 (UniProt O60231) | 0.005 | 0.018 | -0.021 | -0.044 | 0.013 | 0.001 | 0.049 | -0.142 | -0.012 | -0.041 | 0.01
DDX4 (UniProt Q9NQI0) | -1.13 (active) | 0.01 | 0.297 | -0.35 | -0.405 | -0.253 | -0.146 | 0.171 | -0.273 | -0.194 | 0.276
CYFIP1 (UniProt Q7L576) | -0.088 | -0.029 | -0.143 | 0.003 | 0.02 | -0.025 | 0.031 | 0.009 | -0.039 | -0.064 | -0.018
DCUN1D1 (UniProt Q96GG9) | -0.024 | -0.048 | -0.102 | -0.01 | 0.016 | 0.002 | 0.054 | 0.002 | -0.098 | -0.02 | -0.023
DBT (UniProt P11182) | -0.009 | 0.003 | 0.005 | -0.021 | -0.042 | 0.006 | -0.011 | 0.027 | 0.022 | -0.093 | 0.025
EIF4G1 isoform 8 (UniProt Q04637) | -0.104 | -0.273 | -0.154 | -0.106 | 0.185 | 0.116 | 0.058 | -0.045 | 0.194 | -0.269 | 0.024
EIF4E isoform 2 (UniProt P06730) | 0.005 | 0.226 | 0.059 | 0.126 | -0.073 | -0.01 | -0.026 | 0.102 | -0.044 | 0.141 | 0.062
EXOC1 (UniProt Q9NV70) | 0.043 | -0.162 | -0.228 | -0.065 | 0.062 | 0.082 | 0.014 | 0.127 | 0.069 | -0.165 | -0.035
EXOC6 (UniProt Q8TAG9) | -0.052 | -0.091 | -0.258 | -0.078 | 0.045 | 0.324 (active) | 0.023 | 0.049 | 0.03 | 0.007 | 0.014
EED, A0A5F9ZI63 | 0.03 | 0.053 | 0.037 | -0.029 | -0.039 | 0.021 | 0.098 | 0.078 | 0.065 | -0.078 | 0.037
DOCK8 (UniProt Q8NF50) | -0.088 | 0.073 | 0.461 | 0.036 | 0.079 | 0.031 | 0.064 | 0.254 | -0.12 | 0.07 | -0.044
ECPAS (UniProt Q5VYK3) | -0.009 | -0.024 | -0.169 | -0.035 | 0.073 | 0.077 | 0.08 | 0.071 | -0.038 | -0.032 | -0.025
DHFR (UniProt P00374) | 0.095 | 0.209 | 0.849 (active) | -0.139 | -0.02 | 0.082 | 0.042 | 0.57 (active) | 0.072 | -0.048 | 0.013
EPHX2 (UniProt P34913) | -0.148 | -0.05 | -0.016 | -0.015 | 0.045 | 0.113 | 0.025 | 0.003 | -0.025 | -0.037 | 0.05
EEA1 (UniProt Q15075) | 0.013 | -0.014 | 0.006 | -0.014 | -0.023 | 0.004 | -0.001 | 0.015 | 0.006 | -0.043 | -0.005
DDX27 (UniProt Q96GQ7) | 0.002 | 0.04 | 0.198 | 0.123 | -0.106 | -0.039 | -0.103 | 0.087 | 0.326 | -0.218 | -0.035
ELOVL1 (UniProt Q9BW60) | 0.017 | -0.191 | -0.087 | -0.055 | 0.05 | 0.321 | -0.006 | -0.046 | 0.002 | 0.035 | -0.007
DNAJB12 (UniProt Q9NXW2) | -0.03 | -0.018 | -0.048 | -0.029 | 0.001 | 0.027 | 0.027 | 0.079 | -0.038 | 0.002 | 0.01
EIF3J (UniProt O75822) | 0.035 | -0.033 | -0.072 | 0.007 | 0.012 | 0.143 | 0.001 | 0.042 | -0.017 | 0.022 | -0.005
CTSV (UniProt O60911) | 0 | -0.066 | -0.296 | -0.052 | -0.063 | -0.029 | -0.008 | 0.027 | -0.105 | 0.165 | 0.013
DNAJC19 (UniProt Q96DA6) | -0.014 | 0.004 | -0.017 | -0.006 | 0.004 | -0.03 | 0.024 | -0.018 | 0.01 | -0.015 | 0.026
CYP51A1 (UniProt Q16850) | -0.018 | -0.004 | 0.024 | -0.033 | -0.045 | 0.119 | 0.006 | 0.001 | 0.964 (active) | -0.112 | 0.093
DOHH (UniProt Q9BU89) | 0.043 | 0.056 | 0.278 | 0.009 | -0.106 | -0.04 | 0.017 | 0.047 | 0.153 | 0.283 | 0.1
EXOC7 (UniProt Q9UPT5) | 0.009 | -0.142 | -0.223 | -0.022 | 0.04 | 0.09 | 0.077 | 0.052 | 0.028 | -0.012 | -0.106
DPYSL2 (UniProt Q16555) | 0.053 | 0.01 | 0.014 | -0.056 | -0.037 | 0.276 | -0.017 | -0.118 | -0.224 | -0.054 | -0.015
ELOC (UniProt Q15369) | -0.008 | -0.011 | -0.015 | -0.008 | 0.024 | 0.024 | 0.036 | -0.007 | -0.107 | -0.053 | 0.028
